# MbtI inh – MbtI salicylate synthase inhibitors, primary screen, biochemical, fluorescence intensity. purified MbtI enzyme, fluorescence intensity read-out. P9WFX0. inhibition, % (test concentration not listed). hit rate 0.89% among 100,000; in the data active means inhibition mostly above about 56%, no sharp cut-off; inactive means mostly below about 77%
# Target sequence (P9WFX0 whole entry, looked up): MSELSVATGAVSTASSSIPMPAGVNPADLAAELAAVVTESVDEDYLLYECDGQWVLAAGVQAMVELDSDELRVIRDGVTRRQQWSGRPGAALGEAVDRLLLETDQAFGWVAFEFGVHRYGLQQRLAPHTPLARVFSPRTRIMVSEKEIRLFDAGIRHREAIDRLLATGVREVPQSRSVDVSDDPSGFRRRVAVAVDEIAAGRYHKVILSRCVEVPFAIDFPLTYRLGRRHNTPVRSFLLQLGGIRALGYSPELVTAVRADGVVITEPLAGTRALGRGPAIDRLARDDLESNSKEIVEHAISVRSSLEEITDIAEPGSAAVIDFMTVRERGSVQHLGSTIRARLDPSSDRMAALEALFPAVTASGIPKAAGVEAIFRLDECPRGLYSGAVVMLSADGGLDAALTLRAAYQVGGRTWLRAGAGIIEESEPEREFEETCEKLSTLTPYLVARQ
# Polio RdRp inh – poliovirus RdRp elongation inhibitors, primary screen, biochemical, fluorescence polarization, total intensity. % elongation, % (compound at 16.7 µg/mL). poliovirus polymerase elongation; active compounds read low. hit rate 0.66% among 150,000. AID 588519, 2011; in the data active means % elongation below about 90%
# AID504770 – growth inhibition of E. coli YBA685, primary screen, V. cholerae RctB inhibitors; E. coli YBA685 rctB-dependent plasmid, OD600 growth, 3 h; active compounds read low; z-score (test concentration not listed); hit rate 0.27% among 130,000; AID 504770, 2011; in the data active means z-score below about -2, passing the limit was not always enough
# Mtb MenB inh – M. tuberculosis MenB inhibitors, primary screen, biochemical, absorbance. 1,4-dihydroxy-2-naphthoyl-CoA synthase (Mycobacterium tuberculosis (strain ATCC 25618 / …. MenB enzyme assay, absorbance read-out. inhibition, % (test concentration not listed). hit rate 0.43% among 100,000; in the data active means inhibition above about 21%, passing the limit was not always enough
# A number is an active result; 0 = inactive; - = no result given; ! = a repeat was not active. Hits are enriched below; roughly 1.4% of the tested compounds scored in any of these assays.
SMILES,MbtI inh,Polio RdRp inh,AID504770,Mtb MenB inh
CCc1cc2c(=O)n(Cc3ccco3)c(SC(C)C(=O)N3CCc4ccccc43)nc2s1 (stereo unspecified),0,0,0,0
O=c1[nH]c(=S)[nH]c(C(F)(F)F)c1Cc1ccc(Cl)c(Cl)c1,0,0,0,0
O=c1c(Cl)c(Cl)cnn1-c1ccccc1,0,-,0,-
COC(=O)C1=CN(c2ccc(F)cc2)C=C(C(=O)OC)C1c1cccs1,-,0,0,0
CC(NC(=O)CSc1nc(N)cc(N)n1)C12CC3CC(CC(C3)C1)C2 (stereo unspecified),0,0,0,0
Cc1ccc(-c2csc(-n3sc4ccccc4c3=O)n2)cc1,87,0,0,-
CN(CC(=O)Nc1ccc(F)c(F)c1F)C(=O)c1cccc(C(F)(F)F)c1,0,0,0,0
COc1ccc(OCCSc2nc3ccccc3n2CC(=O)N2CCOCC2)cc1,-,0,-,-
c1csc(-c2nnc3n2-c2ccccc2SC3)c1,0,0,0,0
NC1CCc2cc(O)c(O)cc2C1 (stereo unspecified),93,0,-,-
CCSC1=C(C#N)C(C)(C)C(C#N)C(=O)N1 (stereo unspecified),0,0,0,0
O=C1C(=Cc2ccccc2)C(=O)c2ccccc21,95,0,0,0
CC(C)c1ccc(C2=CC(=O)C=CC2=O)cc1,0,0,0,0
NC(=O)NC(=O)/C=C/c1ccccc1O,0,0,0,0
N#CC1=C2SCN(C3CCCCC3)CN2C(=O)CC1c1ccccc1 (stereo unspecified),73,0,0,0
O=C1/C(=C\c2ccc(Br)o2)CC/C1=C/c1ccc(Br)o1,0,43,0,0
Cc1c2cnn(-c3ccccc3)c(=O)c2c(C)n1CCCC(=O)NC1CCCCCC1,0,0,0,0
O=C(O)CCCC(=O)c1ccccc1,0,0,0,0
CCN1C(=O)N(c2ccccc2)P(=S)(N2CCCC2)c2cc3c(cc21)OCCO3 (stereo unspecified),90,87,0,0
O=C1C=CC(=O)N1c1cc(C(F)(F)F)ccc1Cl,98,0,0,-
S=c1[nH]nc(NCCCN2CCOCC2)s1,97,0,0,0
CSc1ccc(C2CC(=O)Nc3c2c(=O)nc(SC)n3C)cc1 (stereo unspecified),0,0,0,0
Cc1ccc(N(O)S(=O)(=O)c2ccc(C)cc2)cc1,65,0,0,0
CC(C)(C)c1ccc(S(=O)(=O)N2CCCC2C(N)=O)cc1 (stereo unspecified),0,0,0,0
COc1cc(Cc2cnc(N)nc2N)cc(OC)c1OC,0,0,-3.1,0
SMILES,MbtI inh,Polio RdRp inh,AID504770,Mtb MenB inh
CCOc1ccc(C(=O)c2c(N)c(-c3nc(-c4ccc5c(c4)OCO5)cs3)c3ccccn23)cc1,-,0,-,-
O=c1cc(CSc2ccc(Cl)cc2)[nH]c(=S)[nH]1,58,0,0,0
CC1CCc2cc(F)cc3c(=O)c(C(=O)O)cn1c23 (stereo unspecified),0,0,-3.4,0
Cc1ccc(Cl)cc1N1CCN(C(CC(=O)O)C(=O)c2ccc(F)cc2)CC1 (stereo unspecified),0,70,0,31
CCC(C)NC(=S)Nc1ccccc1 (stereo unspecified),0,0,0,30
Cc1ccc(O)c(C(=O)c2cnn(C(=O)Cc3csc(C)n3)c2)c1,0,86,0,0
CN1CCN(C(=S)c2cccc(OCc3ccccc3)c2)CC1,0,0,0,0
S=C(NCc1ccc2c(c1)OCO2)N(Cc1ccco1)Cc1cccs1,60,88,0,0
O=C(O)/C=C/c1ccc(OC(F)(F)F)cc1,0,0,0,0
CCOc1ccc(OCC)c(Nc2nc3ccc(C)cc3n3nnnc23)c1,0,0,0,0
Nc1c(-c2ccccc2)nc2sccn12,88,0,0,81
CCOC(=O)N=c1oc2cc(Cl)c(Cl)cc2o1,96,0,0,0
CCOC(=O)c1ccc(-n2c(N)c(C(=O)NCC3CCCO3)sc2=S)cc1 (stereo unspecified),92,0,0,0
COc1ccc(C(C#N)c2nc3ccccc3nc2C(F)(F)F)cc1 (stereo unspecified),-,-,0,-
CCN(CC)CCOC(=O)c1ccc(NC(=O)c2cc3cccc(OC)c3oc2=O)cc1,-,90,-,-
COc1cc(C2CC(=O)N3CN(Cc4ccccc4)CSC3=C2C#N)cc(Br)c1O (stereo unspecified),0,0,0,0
O=C1N=c2ccccc2=C1c1sc(=O)[nH]c1O,0,0,0,0
COC(=O)c1ccc(/C=C/C(=O)OCC#N)cc1,0,88.0,0,0
CC1CN(Cn2nc(C(=O)O)c3ccccc32)CC(C)O1 (stereo unspecified),0,0,0,0
COc1ccc(-c2ocnc2C(=O)NCc2ccccc2)cc1,0,0,0,0
CCC(=O)C1=C(c2ccccc2)N(C(=O)CC)n2cnnc2S1,0,0,0,0
Cc1ccc(/C=C2/C(=O)NC(=O)N(C3CCCCC3)C2=O)cc1,0,0,0,0
Cn1c(=S)[nH]c2ccccc21,101,0,0,0
CN(CCC(N)=O)Cc1ccccc1,0,0,0,38.4
O=C(CSc1nc2ccccc2c(=O)[nH]1)c1ccc(O)cc1O,82,0,0,0
SMILES,MbtI inh,Polio RdRp inh,AID504770,Mtb MenB inh
Cc1ccc(O)c(C(=O)c2cnn3c(=S)[nH]nc3c2)c1,0,71.0,0,0
O=c1[nH]c(=S)[nH]nc1Cc1ccc(Cl)c(Cl)c1,58,0,0,0
CC(C)(C)N1Sc2ccccc2NC1=S,90.2!,0,0,0
Cc1cc(C)nc(N(C#N)C(=S)N(C)C)n1,102.2,0,0,0
COCCCNC(=O)c1cc2c(-c3cccc(OC)c3)nn(C)c2s1,-,0,-,-
S=c1nc(Cc2ccc(Cl)cc2)[nH][nH]1,97,0,0,0
S=c1sscc1-c1ccccc1,-,53,0,0
CCOC(=O)c1sc(N)c(C(=O)OCC)c1C,-,79,0,0
CCOCCCNc1ncnc2sccc12,0,83,0,0
CC(=O)Nc1nc(NC(C)=O)n(-c2ccccc2)n1,0,0,0,0
COC(=O)c1sc(NC(=O)c2ccccc2)c(C(=O)OC)c1C,-,68,0,0
CCOc1ccc(CCNC(=O)c2cnc3sc(N4CCCC4)nn3c2=O)cc1,-,5.0,-,-
O=c1[nH]ncc(NCCCc2ccccc2)c1Cl,0,0,0,0
O=C1CSC(=S)N1Nc1ccccc1,76,0,0,0
NC(=S)c1cccc(Oc2ccccc2)c1,0,87,0,0
O=C(CNc1ccncc1)c1c[nH]c2ccccc12,0,0,0,-
O=C(O)CC(CP(c1ccccc1)c1ccccc1)C(=O)O (stereo unspecified),0,0,0,0
O=C(O)c1cccnc1SC1CC(=O)N(c2ccc(Cl)cc2)C1=O (stereo unspecified),65.5,0,0,0
NNC(=O)Cc1ccccc1,0,0,0,0
CCOC(=O)c1c(-c2ccccc2)oc2ccc(OC(=O)Cc3n[nH]c(=O)c4ccccc34)cc12,0,0,0,0
O=C(CC12CC3CC(CC(C3)C1)C2)NCC(=O)N1CCCC1,0,86,0,0
O=c1[nH][nH]c(=S)n1Cc1ccccc1,0,0,0,0
CCOC(=O)c1c(C)[nH]c(C)c1S(=O)(=O)N(CC)c1ccc(OC)cc1,0,0,0,0
Cc1cc(Cl)ccc1OCCCC(=O)NC1(C)CCS(=O)(=O)C1 (stereo unspecified),0,0,0,0

# Screening results from PubChem.
